This note sets out measurements from PubChem BioAssay (NCATS).

Test [1] deals with Transient receptor potential cation channel subfamily V member 1 (Homo sapiens) (UniProt Q8NER1). The test is described as follows: HTS Assay for Compounds that Act as Enhancers of the Vanilloid Receptor 1 (AID 488979). Further: 0% is about no effect. An outline of the steps:
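TRPV1-expressing cells loaded with Fluo-8 calcium dye; compounds added and calcium influx read kinetically for 3 min (agonist phase), then capsaicin at EC20 added and read 2 min more for enhancement. Fluorescence ex 480/em 520 nm.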

Test [2] concerns the target Thyrotropin receptor (Homo sapiens) (UniProt P16473). As to the kind of experiment: qHTS Assay for Antagonists of the Thyroid Stimulating Hormone Receptor (AID 488980). Further: series mostly up to about 58 µM; 0% is about no effect. An outline of the steps: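 Inhibition of TSH-stimulated cAMP accumulation was quantified by homogeneous time-resolved FRET in TSHR-transfected HEK293 cells. Agonist: TSH, 4 nM final (EC80).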
The target in test [3] is D(1A) dopamine receptor (Homo sapiens) (UniProt P21728). The test is described as follows: HTS Assay for Allosteric Agonists of the Human D1 Dopamine Receptor: Primary Screen for Potentiators (AID 488982). Further: 0% is about no effect. An outline of the steps: (§1)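 Tetracycline-induced HEK293 T-REx cells force-coupled to calcium signalling were incubated overnight at 30 C and dye-loaded at room temperature. Calcium flux over 180 s after compound addition flagged agonists; a further 180 s read after EC20 dopamine flagged potentiators.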

For test [4] the target is unchanged. The test is described as follows: HTS Assay for Allosteric Agonists of the Human D1 Dopamine Receptor: Primary Screen for Antagonists (AID 488983).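 Further: calcium flux response to an EC80 dopamine challenge measured with no-wash dye; on the % scale 0 is the no-effect control and ±100 the full control effect; nearly all actives have a fitted effect of over 65% in size.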 The method, boiled down:
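Cells are induced with tetracycline and incubated overnight at 30 C, then loaded with calcium dye for 30 to 90 minutes at room temperature. Compound addition is followed by a 180 s read, then an EC80 dopamine addition and another 180 s read.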

The nature of test [5]: Validation screen for small molecules that induce genotoxicity in human embryonic kidney (HEK293T) cells expressing luciferase-tagged ELG1 (AID 493106). Further: 0% is about no effect. An outline of the steps: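 Luminescence from an ELG1-luciferase fusion serves as the read-out, rising when genetic stress elevates ELG1 protein. HEK293T reporter cells (2,000 per well) received 23 nL compound, incubated 16 hr at 37 °C, then ONE-Glo for 30 min at room temperature.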

Test [6] deals with ATPase family AAA domain-containing protein 5 (Homo sapiens) (UniProt Q96QE3). The test is described as follows: Validation screen for small molecules that inhibit ELG1-dependent DNA repair in human embryonic kidney (HEK293T) cells expressing luciferase-tagged ELG1 (AID 493107).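 Further: cells co-treated with the DNA-damaging agent 5-fluorouridine alongside compound; series mostly up to about 46 µM; on the % scale 0 is the no-effect control and ±100 the full control effect; inhibitors lower the ELG1-luciferase luminescence signal; nearly all actives have a fitted effect of over 70% in size.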 The method, boiled down: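 Luminescence from ONE-Glo, developed 30 min at room temperature, served as read-out of ELG1-luciferase levels. Beforehand, reporter HEK293T cells received 5-fluorouridine plus test compound for 16 hr at 37 °C.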

Test [7] concerns the target Thyrotropin-releasing hormone receptor (Homo sapiens) (UniProt P34981). The test is described as follows: qHTS for Small Molecule Agonists and Allosteric Enhancers of Human TRH Receptor: Validation Screen for Agonists (AID 493127;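 active means calcium activation more than 3 SD above the typical response in the agonist read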;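 further: intracellular calcium rise by fluo-8 fluorescence before TRH EC20 addition; 0% is about no effect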). As to conditions: TRH receptor agonist cell assay; at 2 µM; stronger effect = higher value. An outline of the steps:
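Cells 2000/well, 10% FCS, 18 h 33.5C/5% CO2 → fluo-8 Ca dye, RT 30 min–1.5 h → FDSS baseline 10 × 1 s → compound added → 230 cycles (1 s/cycle) agonist mode. TRH controls.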

Test [8] is described as follows: Nrf2 qHTS screen for inhibitors: Validation (AID 493153; active means well fitted inhibition curve with a large enough effect in the main read-out, with a control signal flat, not every such curve was filed as active). As to conditions: Potency: luciferase luminescence; viability change: measured here: cytotoxicity max response. The method, boiled down:
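Luminescence from an ARE-firefly luciferase reporter in A549 cells gives Nrf2 inhibition; an earlier CellTiter-Fluor fluorescent read flags cytotoxicity. Cells in 5% FBS OPTI-MEM received compound dilution series for 18-24 h at 37°C.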

Test [9] is described as follows: qHTS for Inhibitors of Cell Surface uPA Generation: Validation Assay (AID 493164). Further: 0% is about no effect. The method, boiled down:
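RAW 264.7 cells (4000/well) were plated overnight, then exposed for 18 h at 37 C, 5% CO2 to compounds in a 7-point 1:5 titration (2.45 nM–38.3 uM final). Intracellular ATP was read by ATP-Lite luminescence.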

The target in test [10] is Galactokinase (Homo sapiens) (UniProt P51570). As to the kind of experiment: qHTS Validation Assay for Inhibitors of Human Galactokinase (GALK) (AID 493189). Further: 0% is about no effect. An outline of the steps: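 Enzyme activity is inferred from ATP consumption: human GALK phosphorylates galactose (100 uM) using 35 uM ATP for 1 h at room temperature, and luciferase-based Kinase-Glo Plus reports unconsumed ATP.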

The target in test [11] is Peptidyl-prolyl cis-trans isomerase NIMA-interacting 1 (Homo sapiens) (UniProt Q13526). The test is described as follows: qHTS Validation Assay to Find Inhibitors of Pin1 (AID 504536; active means well fitted inhibition curve with a large enough effect in the polarisation, with a control signal flat, not every such curve was filed as active; the % refers to the polarisation;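 further: 0% = full Pin1 enzyme wells and -100% = no-enzyme wells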). An outline of the steps: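 Fluorescence polarization competition: compounds (titration) displace HiFluor-488-labeled Pin1-1b peptide from Pin1 (0.3 uM final) in pH 7.5 HEPES buffer with DTT, 10 min at room temperature; %Activity normalized to no-enzyme wells, curves fitted.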

Test [12] concerns the target Phosphoglycerate kinase, glycosomal (Trypanosoma brucei brucei) (UniProt P07378). As to the kind of experiment: qHTS Validation Assay to Find Inhibitors of Phosphoglycerate Kinase (AID 504547).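 Further: control wells lack PGK and mark full inhibition.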 The method, boiled down:
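Substrate/PGK mix plus compound; reaction started with GAPDH (100nM final) to form 1,3-BPG; 60 min RT; Kinase-Glo Plus 10 min; luminescence. TEA 100mM pH 7.6, MgCl2 5mM, Tween-20 0.01%.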

Test [13] has as its target phosphoglycerate mutase (Leishmania major) (UniProt Q4Q090). As to the kind of experiment: qHTS Validation Assay to Find Inhibitors of Phosphoglycerate Mutase (AID 504548).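 Further: end-point luminescence from Kinase-GloPlus after the PGAM reaction; series mostly up to about 58 µM; on the % scale 0 is the no-effect control and ±100 the full control effect.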 The settings on record: Potency: inhibition qHTS. An outline of the steps: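 L. major PGAM (1.25nM final) was added to substrate buffer and pinned compound, incubated 45 minutes at room temperature, then Kinase-GloPlus added; luminescence read after 10 minutes. Buffer: 100 mM TEA pH 7.6, 5 mM MgCl2, 0.01% Tween-20.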

Test [14] in a line: qHTS for Inhibitors of ATXN expression: Validation of Cytotoxic Assay (AID 588349). Further: on the % scale 0 is the no-effect control and ±100 the full control effect. The method, boiled down:
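Read-out: ATP-based luminescence (CellTiter Glo) reflecting viability of HEK293 cells after 72 hr incubation at 37 degrees C with a concentration series of each compound.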

A short description of test [15]: qHTS for Inhibitors of ATXN expression: Validation (AID 588378). Further: series mostly up to about 57 µM; on the % scale 0 is the no-effect control and ±100 the full control effect; nearly all actives have a fitted effect of over 75% in size. The method, boiled down:
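After a 2 h attachment and 24 h compound incubation, HEK293-ATXN2-FFLuc wells are read for fluorescence at 405 nm excitation/525 nm emission as a viability measure, then for Bright-Glo luminescence reflecting ATXN2 expression.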

A short description of test [16]: Validation screen for small molecules that induce DNA re-replication in SW480 colon adenocarcinoma cells (AID 504364). Further: 0% is about no effect. The method, boiled down:
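250 cells/well; compound pinned in; 48 hr, 37 C, 5% CO2; Hoechst added, 40 min; nuclear fluorescence imaged, 405 ex / 500-530 em; re-replication scored as increase in high-intensity nuclei.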

For test [17], the target named is Ubiquitin carboxyl-terminal hydrolase 1 (Homo sapiens) (UniProt O94782). As to the kind of experiment: Inhibitors of USP1/UAF1: Pilot qHTS (AID 504865). Further: nearly all actives have a fitted effect of over 35% in size. Further: potency means the concentration at half of the fitted maximal effect. An outline of the steps:
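Enzyme-free wells gave the negative control, while test wells held 1nM USP1/UAF1 preincubated with compound for 15 min at room temperature. Ub-Rho at 150nM final started the reaction, and fluorescence at 480/540 nm was recorded kinetically.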

Test [18] deals with D(1A) dopamine receptor (Homo sapiens) (UniProt P21728). The test is described as follows: HTS Assay for Allosteric Agonists of the Human D1 Dopamine Receptor: Primary Screen for Agonists (AID 488981). Further: 0% is about no effect. The method, boiled down:
as §1

The target in test [19] is ATP-dependent 6-phosphofructokinase (Trypanosoma brucei brucei) (UniProt O15648). As to the kind of experiment: qHTS Assay to Find Inhibitors of T. brucei phosphofructokinase: hit validation (AID 492961).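 Further: luminescence reports ADP formed as PFK phosphorylates fructose-6-phosphate with ATP; series mostly up to about 51 µM; on the % scale 0 is the no-effect control and ±100 the full control effect.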 The method, boiled down: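 Reaction: 0.1 M triethanolamine pH 8.0, 5 mM MgCl2, F6P 0.5 mM, ATP 0.1 mM, PFK 1.25 nM, 45 min RT. Read-out: ADP-Glo luminescence. Analysis: concentration-response fits, classed by r2 and efficacy.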

The structures appear in SMILES notation. Inconclusive results are not listed. Active and inactive are the calls of the source. Unless noted, the call rests on the fitted dose curve; in most records, active means well fitted curve in the direction sought with a large enough effect; inconclusive means small, poorly fitted or top-dose-only effect, or another doubt; inactive means no such curve, though single readings can be large; an effect the other way counts as inactive or inconclusive.

Sequence of Phosphoglycerate kinase, glycosomal (Trypanosoma brucei brucei) (P07378 whole entry, looked up): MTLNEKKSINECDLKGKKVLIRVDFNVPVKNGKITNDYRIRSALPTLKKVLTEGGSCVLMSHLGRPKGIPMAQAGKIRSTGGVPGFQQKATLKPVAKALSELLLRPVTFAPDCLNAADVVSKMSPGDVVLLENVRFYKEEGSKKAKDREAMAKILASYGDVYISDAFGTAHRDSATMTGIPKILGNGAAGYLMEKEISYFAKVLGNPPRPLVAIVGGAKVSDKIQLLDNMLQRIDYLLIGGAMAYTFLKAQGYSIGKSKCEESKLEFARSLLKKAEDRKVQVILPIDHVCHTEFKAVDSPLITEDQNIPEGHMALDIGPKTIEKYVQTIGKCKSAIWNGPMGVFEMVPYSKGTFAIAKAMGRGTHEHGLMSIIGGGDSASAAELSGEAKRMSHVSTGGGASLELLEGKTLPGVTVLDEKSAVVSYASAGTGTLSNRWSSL
Sequence of phosphoglycerate mutase (Leishmania major) (Q4Q090 1-553): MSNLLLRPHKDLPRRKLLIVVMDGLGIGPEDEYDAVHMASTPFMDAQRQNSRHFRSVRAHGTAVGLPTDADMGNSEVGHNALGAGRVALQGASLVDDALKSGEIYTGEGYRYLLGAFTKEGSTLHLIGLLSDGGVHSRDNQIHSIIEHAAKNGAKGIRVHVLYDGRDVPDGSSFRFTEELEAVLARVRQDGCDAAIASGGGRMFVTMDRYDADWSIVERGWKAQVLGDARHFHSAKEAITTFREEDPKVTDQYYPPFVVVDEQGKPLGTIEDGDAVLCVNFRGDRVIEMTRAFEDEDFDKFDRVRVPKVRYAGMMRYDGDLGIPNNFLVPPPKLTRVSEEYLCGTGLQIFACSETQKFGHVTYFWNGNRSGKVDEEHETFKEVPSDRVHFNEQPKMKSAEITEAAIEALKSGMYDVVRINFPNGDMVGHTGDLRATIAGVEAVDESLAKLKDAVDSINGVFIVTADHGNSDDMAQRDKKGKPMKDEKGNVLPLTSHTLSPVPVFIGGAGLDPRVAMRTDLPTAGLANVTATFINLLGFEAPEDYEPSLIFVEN
Sequence of ATPase family AAA domain-containing protein 5 (Homo sapiens) (Q96QE3 whole entry, looked up, the tested form may be a part): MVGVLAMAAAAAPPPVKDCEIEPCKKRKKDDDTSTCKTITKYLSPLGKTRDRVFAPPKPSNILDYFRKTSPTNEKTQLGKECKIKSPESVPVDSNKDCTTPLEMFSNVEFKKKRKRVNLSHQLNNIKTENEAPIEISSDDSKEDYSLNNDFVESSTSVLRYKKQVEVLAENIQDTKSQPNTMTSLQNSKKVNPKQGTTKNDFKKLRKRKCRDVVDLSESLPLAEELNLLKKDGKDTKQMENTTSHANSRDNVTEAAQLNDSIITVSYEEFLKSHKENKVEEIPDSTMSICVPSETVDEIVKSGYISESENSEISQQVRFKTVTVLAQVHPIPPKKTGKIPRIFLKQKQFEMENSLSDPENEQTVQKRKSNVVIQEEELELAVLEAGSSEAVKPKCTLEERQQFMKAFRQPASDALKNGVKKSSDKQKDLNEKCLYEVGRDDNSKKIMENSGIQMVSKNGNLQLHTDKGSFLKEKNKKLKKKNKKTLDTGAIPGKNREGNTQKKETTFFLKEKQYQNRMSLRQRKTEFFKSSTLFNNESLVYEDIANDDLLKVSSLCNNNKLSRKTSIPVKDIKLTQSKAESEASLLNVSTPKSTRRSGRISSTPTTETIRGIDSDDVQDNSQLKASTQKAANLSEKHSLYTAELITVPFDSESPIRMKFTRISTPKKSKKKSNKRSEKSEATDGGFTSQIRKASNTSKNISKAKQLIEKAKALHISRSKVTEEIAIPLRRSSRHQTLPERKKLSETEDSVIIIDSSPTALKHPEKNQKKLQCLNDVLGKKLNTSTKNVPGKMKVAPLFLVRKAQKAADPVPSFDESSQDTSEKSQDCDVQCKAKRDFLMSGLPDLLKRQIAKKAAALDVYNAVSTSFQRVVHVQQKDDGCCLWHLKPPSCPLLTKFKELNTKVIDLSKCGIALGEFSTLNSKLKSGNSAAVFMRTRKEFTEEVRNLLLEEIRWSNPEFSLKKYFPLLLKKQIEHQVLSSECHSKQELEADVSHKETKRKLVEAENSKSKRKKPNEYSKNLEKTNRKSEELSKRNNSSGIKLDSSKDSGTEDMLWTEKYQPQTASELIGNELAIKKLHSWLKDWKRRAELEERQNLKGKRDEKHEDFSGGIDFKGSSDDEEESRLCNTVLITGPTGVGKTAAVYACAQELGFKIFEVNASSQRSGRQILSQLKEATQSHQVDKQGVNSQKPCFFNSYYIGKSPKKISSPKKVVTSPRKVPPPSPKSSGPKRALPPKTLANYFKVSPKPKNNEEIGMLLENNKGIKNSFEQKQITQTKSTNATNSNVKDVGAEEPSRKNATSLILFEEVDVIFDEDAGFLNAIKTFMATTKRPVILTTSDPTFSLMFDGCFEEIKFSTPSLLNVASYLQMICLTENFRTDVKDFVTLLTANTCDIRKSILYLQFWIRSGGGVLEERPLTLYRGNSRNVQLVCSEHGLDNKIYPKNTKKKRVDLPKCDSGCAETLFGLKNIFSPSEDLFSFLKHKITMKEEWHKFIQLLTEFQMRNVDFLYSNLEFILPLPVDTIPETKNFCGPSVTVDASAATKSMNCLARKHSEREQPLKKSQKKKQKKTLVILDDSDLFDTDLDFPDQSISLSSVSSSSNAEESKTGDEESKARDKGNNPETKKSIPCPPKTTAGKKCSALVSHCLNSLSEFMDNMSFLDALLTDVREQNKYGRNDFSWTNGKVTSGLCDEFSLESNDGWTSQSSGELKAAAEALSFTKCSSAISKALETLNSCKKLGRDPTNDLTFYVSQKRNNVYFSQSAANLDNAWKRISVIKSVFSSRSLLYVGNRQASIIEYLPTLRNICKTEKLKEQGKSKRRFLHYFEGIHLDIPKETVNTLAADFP
Sequence of D(1A) dopamine receptor (Homo sapiens) (P21728 whole entry, looked up): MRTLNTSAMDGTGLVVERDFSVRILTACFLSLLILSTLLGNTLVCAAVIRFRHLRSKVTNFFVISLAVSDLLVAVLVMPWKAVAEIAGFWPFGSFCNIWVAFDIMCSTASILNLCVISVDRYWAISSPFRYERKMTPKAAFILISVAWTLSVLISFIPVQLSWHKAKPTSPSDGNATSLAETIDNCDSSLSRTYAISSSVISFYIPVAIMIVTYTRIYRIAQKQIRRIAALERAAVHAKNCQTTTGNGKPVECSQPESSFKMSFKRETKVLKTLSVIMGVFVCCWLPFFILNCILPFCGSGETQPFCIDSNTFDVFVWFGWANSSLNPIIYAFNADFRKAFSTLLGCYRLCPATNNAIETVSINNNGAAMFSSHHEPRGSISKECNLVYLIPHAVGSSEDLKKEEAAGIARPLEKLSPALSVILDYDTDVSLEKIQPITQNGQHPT
Sequence of Peptidyl-prolyl cis-trans isomerase NIMA-interacting 1 (Homo sapiens) (Q13526 whole entry, looked up): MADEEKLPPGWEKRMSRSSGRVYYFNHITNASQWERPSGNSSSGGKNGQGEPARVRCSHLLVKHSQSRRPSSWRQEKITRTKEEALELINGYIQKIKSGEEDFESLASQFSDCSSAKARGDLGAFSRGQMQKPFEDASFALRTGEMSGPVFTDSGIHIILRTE
Sequence of Thyrotropin receptor (Homo sapiens) (P16473 whole entry, looked up): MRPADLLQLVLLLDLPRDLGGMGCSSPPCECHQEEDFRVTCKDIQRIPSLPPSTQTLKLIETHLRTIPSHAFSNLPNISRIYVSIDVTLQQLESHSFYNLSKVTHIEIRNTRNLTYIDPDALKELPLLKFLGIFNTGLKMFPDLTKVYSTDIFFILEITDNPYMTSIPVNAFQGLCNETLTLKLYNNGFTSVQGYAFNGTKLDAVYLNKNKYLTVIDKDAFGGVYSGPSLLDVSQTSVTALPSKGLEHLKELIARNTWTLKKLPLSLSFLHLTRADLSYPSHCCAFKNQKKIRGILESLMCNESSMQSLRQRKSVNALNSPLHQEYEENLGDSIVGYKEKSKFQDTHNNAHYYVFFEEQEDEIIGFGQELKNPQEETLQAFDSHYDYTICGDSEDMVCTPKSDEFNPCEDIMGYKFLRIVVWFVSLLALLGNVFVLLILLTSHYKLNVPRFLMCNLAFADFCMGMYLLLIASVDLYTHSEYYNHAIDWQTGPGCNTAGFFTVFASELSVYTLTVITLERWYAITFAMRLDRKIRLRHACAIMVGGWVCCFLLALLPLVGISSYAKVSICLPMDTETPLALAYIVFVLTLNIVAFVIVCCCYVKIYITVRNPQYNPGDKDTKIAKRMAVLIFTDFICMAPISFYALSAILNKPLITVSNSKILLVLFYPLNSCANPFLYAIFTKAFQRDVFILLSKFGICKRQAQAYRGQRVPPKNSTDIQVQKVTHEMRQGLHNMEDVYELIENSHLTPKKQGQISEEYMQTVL
Sequence of Ubiquitin carboxyl-terminal hydrolase 1 (Homo sapiens) (O94782 whole entry, looked up): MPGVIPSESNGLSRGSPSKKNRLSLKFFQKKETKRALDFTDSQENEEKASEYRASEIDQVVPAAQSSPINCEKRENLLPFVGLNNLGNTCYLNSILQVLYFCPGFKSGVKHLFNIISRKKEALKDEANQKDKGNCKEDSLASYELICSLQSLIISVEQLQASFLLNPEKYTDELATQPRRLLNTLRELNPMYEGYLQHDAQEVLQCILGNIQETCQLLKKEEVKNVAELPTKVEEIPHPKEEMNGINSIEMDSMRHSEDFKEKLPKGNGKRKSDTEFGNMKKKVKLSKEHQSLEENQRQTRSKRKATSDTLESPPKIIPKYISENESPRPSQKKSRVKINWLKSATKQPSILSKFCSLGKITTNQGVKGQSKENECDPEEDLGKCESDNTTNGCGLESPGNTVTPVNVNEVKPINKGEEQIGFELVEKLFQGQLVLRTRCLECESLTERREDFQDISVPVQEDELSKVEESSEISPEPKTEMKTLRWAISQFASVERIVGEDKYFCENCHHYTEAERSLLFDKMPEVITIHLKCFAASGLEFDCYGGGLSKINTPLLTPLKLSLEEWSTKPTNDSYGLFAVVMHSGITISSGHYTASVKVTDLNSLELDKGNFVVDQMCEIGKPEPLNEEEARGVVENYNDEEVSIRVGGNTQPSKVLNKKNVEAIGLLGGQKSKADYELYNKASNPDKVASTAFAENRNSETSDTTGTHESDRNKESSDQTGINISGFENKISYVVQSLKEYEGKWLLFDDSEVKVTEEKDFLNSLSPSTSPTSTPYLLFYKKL

In the case of `O=c1onc2n1-c1cc(Br)ccc1OC2`, the result in [1], in test [2] and in test [9] was inactive. Besides, the Potency entry in test [3], in test [4], in test [5], in test [6], in test [8] and in test [10] was “inactive” throughout. Moreover, the Potency result in test [11], in [12], in [13], in test [14] and in [15] was “inactive” each time. The activation in test [7] was 1.75% (inactive). The viability change in [8] is -3.61%.
As for `Cn1ccnc1`, the outcome in test [1], in test [2] and in test [9] was inactive. Further, the Potency result in test [3], in test [4], in test [5], in test [6], in test [8] and in test [10] was “inactive” each time. Further, the Potency entry in test [16], in test [11], in test [12], in test [13], in test [17] and in test [14] was “inactive” each time. In test [15], the Potency result is “inactive”. Besides, the activation in test [7] was 1.38% (inactive). The viability change in [8] came to 2.46%.
Consider `Oc1cc2c(cc1O)C(c1ccccc1)CNCC2` (stereo unspecified), for which the result in test [1], in [2] and in test [9] was inactive. Moreover, the Potency entry in test [18], in test [5], in [6], in test [8], in [10] and in test [16] was “inactive” in each case. For the same compound, the Potency entry in [11], in test [12], in test [13], in test [17], in [14] and in test [15] was “inactive” each time. Also, the activation in test [7] is 0.938% (inactive). The viability change in test [8] is -2.55%.
`c1ccc(C2CN3CCSC3=N2)cc1` (stereo unspecified): the outcome in [1], in [2], in test [19] and in [9] was inactive. Besides, the Potency result in [3], in test [4], in test [5], in test [6], in test [8] and in test [10] was “inactive” throughout. The Potency entry in test [16], in test [11], in test [12], in [13], in test [17] and in test [14] was “inactive” each time. The Potency entry in test [15] is “inactive”. Also, the activation in [7] was -0.188% (inactive). Besides, in test [8], the viability change was determined as 5.53%.
As for `CC(N)(C(=O)O)c1ccc(C(=O)O)cc1` (stereo unspecified), the outcome in test [1], in test [2] and in test [9] was inactive. The Potency entry in test [3], in test [4], in [5], in test [6], in test [8] and in test [10] was “inactive” each time. In addition, the Potency entry in test [12], in test [17], in test [14] and in test [15] was “inactive” in each case. The activation in test [7] was 1.12% (inactive). For the same compound, the viability change in test [8] came to 1.94%.
`C[C@H](O)C(=O)C1=Nc2c(nc(N)[nH]c2=O)NC1`: the result in test [1], in [2] and in test [9] was inactive. For the same compound, the Potency entry in test [3], in test [4], in [5], in test [6], in [8] and in test [16] was “inactive” throughout. The Potency result in [11], in [12], in [13] and in [15] was “inactive” throughout. Further, in [7], the activation was 1.06% (inactive). Also, the viability change in test [8] was 8.34%. Also, in test [17], the Potency was 56.2 µM (active).
On to `NCCCNCCCCNCCCN`, for which the result in test [1], in [2] and in test [9] was inactive. Moreover, the Potency result in test [3], in test [4], in test [5], in [8], in [10] and in [16] was “inactive” throughout. For the same compound, the Potency entry in [11], in test [13], in test [17] and in [15] was “inactive” throughout. Further, the activation in test [7] is 0.688% (inactive). Further, the viability change in test [8] was -11.3%.
